Assay results: ChEMBL document CHEMBL4513216, “Probing the Open Global Health Chemical Diversity Library for Multistage-Active Starting Points for Next-Generation Antimalarials” (ACS Infect Dis, 2020)
Hit rate of the full screen: of about 69,000 compounds, about 8,600 (12%) showed an effect of 50% or more. This excerpt belongs to a sample that is enriched for strong results.

test system: Plasmodium berghei; assay: Screen against P. berghei liver stage (PbLuc), transformed with Luciferase, at 10uM; assay type: functional, HepG2; details: tested at 10 uM

Row | SMILES | INHIBITION
1 | CC(C)CN(C(=O)Nc1cccnc1)C1CC1 | -18.5%
2 | COc1ccc(C)cc1-n1ccc(C(=O)NCC2CCCOC2)n1 (centres undefined) | 17.3%
3 | Cc1ccc(C(=O)N2CCn3cnc(COCC4CC4)c3C2)cn1 | 45.2%
4 | Cc1nnc(CN2CCN(CC(O)c3ccccc3)CC2)o1 (centres undefined) | 4.71%
5 | CNc1cc(N2CCCC2CNCc2cccnc2)ncn1 (centres undefined) | -3.19%
6 | Cc1nsc(NC(=O)N2CCCCC2CCO)n1 (centres undefined) | 66.5%
7 | CC(C)Nc1nc2c(cc1C(=O)NCC1CC1)CCNCC2 | 32.7%
8 | COCc1ccccc1NCc1csc(NC(C)=O)n1 | 89%
9 | Cc1nn(CCO)cc1CN1CCCN(C2CCCC2)CC1 | 12.8%
10 | COCCNC(=O)c1ccc(NCc2c(C)noc2C)cc1Cl | 2.03%
11 | Cc1cc(N2CCC(n3cc(CN4CCC[C@@H]4CO)nn3)CC2)ccn1 | 68.9%
12 | CC(C)N1CCCCC1c1cc(CO)[nH]n1 (centres undefined) | -8.24%
13 | CS(=O)(=O)NC1CCN(Cc2coc(-c3ccccc3)n2)CC1 | 30.4%
14 | O=C(c1ccncc1F)N1CC2CC1(C(=O)N1CCCC1)C2 | 58%
15 | CS(=O)(=O)N1CC2(CCN(C3COC3)C2)Cc2ccccc21 (centres undefined) | 55.7%
16 | O=C(NCc1nnc2n1CCC2)c1ccc(Br)s1 | 49.4%
17 | Cc1cnc(NCc2ccncc2)nc1-c1cnn(C)c1 | 2.15%
18 | CNC(=O)c1cccnc1NCc1ccc(Cn2cccn2)cc1 | 21.9%
19 | CN1CCC2(CCN(c3ncc(F)cn3)CC2)C1=O | 30.5%
20 | Cc1ccc(-c2ccc(C(=O)NCCS(N)(=O)=O)c(F)c2)cc1 | 55.4%
21 | CC(C)C(=O)NS(=O)(=O)c1ccc(C#N)cc1C(F)(F)F | -4.94%
22 | CC(C)CC(=O)N1CCCC1c1cc(CO)[nH]n1 (centres undefined) | -0.7%
23 | CC(C)CCN(C(=O)c1cccc(NC(N)=O)c1)C1CC1 | 12.4%

Row | SMILES | INHIBITION
24 | Cc1cc(N2CCC3(CC2)C(C(=O)O)CC(=O)N3C)nc2ccccc12 (centres undefined) | 9.56%
25 | O=C(c1ccccn1)N1CCC(Cc2cnc3[nH]ccc3c2)CC1 | -12.2%
26 | O=C(CCc1ccncc1)N1CCCC(n2cccn2)C1 (centres undefined) | 24.39%
27 | O=C1CCCN1CCN1CC[C@@]2(O)CCN(c3ncccn3)C[C@H]2C1 | 51.2%
28 | O=c1[nH]c(-c2ccncc2)ncc1-c1ccnc(NC2CCCCC2)n1 | 1.11%
29 | Cc1nn(C)c(C)c1CN1CCCC(c2ccc(C(=O)O)cc2)C1 (centres undefined) | 6.88%
30 | CSCC[C@@H](CO)NC(=O)c1ccc2nc(NS(C)(=O)=O)sc2c1 | 46.7%
31 | COc1ccc(C)cc1C(=O)N1C[C@@H](CN(C)CCO)[C@@H](CO)C1 | 56.9%
32 | COCCN1CCC(CNC(=O)c2cc(C)cc(C)c2)C1 (centres undefined) | 58.3%
33 | CC1=CCN(S(=O)(=O)c2cccc(C(=O)N3CCCN(C)CC3)c2)CC1 | 14%
34 | Cc1ccnc(SCC(=O)Nc2csc3nc(=O)c(C)nn23)n1 | 72.8%
35 | COc1c(C2CCCN2Cc2nccn2C)c(C)nn1C (centres undefined) | 22.8%
36 | CCS(=O)(=O)N1Cc2c(Cn3cccc3)nn(C(C)C)c2C1 | 12.1%
37 | COc1ncc(CN(CCN(C)C)Cc2ccc(C)s2)cn1 | 63.8%
38 | Cc1oc2c(c1C(=O)N1C[C@H](O)[C@]3(CCCO3)C1)CCCC2 | 3.95%
39 | O=C(O)c1cccc(N2CCC(Oc3cccc(F)c3)CC2)n1 | 35%
40 | CS(=O)(=O)CCCN1CCN(C(C#N)c2ccccc2)CC1 (centres undefined) | 21.2%
41 | CNC(=O)CCc1cc(C2CCCCN2C)nc(C)n1 (centres undefined) | -11.3%
42 | CC(C)Oc1ccc(C(=O)N2CC[C@H](O)[C@@H](n3ccnc3)CC2)cc1 | 26.3%
43 | Cc1noc(C)c1C(=O)N[C@@H]1CCC[C@@H](Oc2ccccc2)[C@@H]1O | 17.39%
44 | Fc1ccccc1CN1CCCN(c2ccc3cc[nH]c3n2)CC1 | 70.4%
45 | COc1cc(-c2cc(-c3ccn(C)c3)nc(N)c2C#N)cc(OC)c1O | 71.2%
46 | CCOc1ccc2ccccc2c1CNCC1CCNCC1 | 49.2%

Row | SMILES | INHIBITION
47 | Cn1cccc1C(=O)N1CCC2(CC1)CN(c1cncnc1)C(=O)CO2 | 11.4%
48 | Cc1ccccc1CN(C)C(=O)CN1CCCCC1Cn1cncn1 (centres undefined) | 81.2%
49 | Cc1noc(C)c1S(=O)(=O)N1CCC(Oc2ccccn2)CC1 | 45.7%
50 | CNCc1cc(F)ccc1Oc1ccc(Cl)cc1 | 35.2%
51 | Cc1cc(C)n(NC(=O)c2ccccc2C)c(=O)c1 | -46.4%
52 | COCC1CN(Cc2ccoc2)Cc2cn(CC3CCCC3)nc21 (centres undefined) | 34.6%
53 | COCCN1CCCCC12CC(=O)N(c1ccccc1OC)C2 (centres undefined) | 93.7%
54 | Cn1c(=O)oc2ccc(NC(=O)N3CCOCC3)cc21 | 53.9%
55 | CC(C#N)NS(=O)(=O)c1cccc(C(C)C)c1 (centres undefined) | 22.3%
56 | Cc1nnc(N2CCN(C(=O)NC3CC3)CC2)c(C(N)=O)c1C | 56.5%
57 | O=C1NC2(CCN(C(=O)c3ccnnc3)CC2)CC1c1ccccc1 (centres undefined) | -16.9%
58 | COc1cccc(CNCc2c(C(C)C)nn(C)c2N(C)C)c1OC | -7.84%
59 | c1ccc(O[C@H]2CO[C@@]3(CCN(Cc4ccc5c(c4)OCO5)C3)C2)nc1 | 71.9%
60 | O=C(NC1CC1)[C@@H]1CCO[C@@H]2CCN(CCc3ccccc3)C[C@@H]21 | 27.3%
61 | CN(C)c1ncc(-c2cc(C(=O)NCCC#N)n(CC3CC3)c2)cn1 | -2.35%
62 | CCOc1ccc(C(=O)N2Cc3cnc(CC)nc3C2)o1 | -6.83%
63 | Cc1cnc(N2C(=O)CSC2c2ccc(N(C)C)cc2)s1 (centres undefined) | 39.9%
64 | CCc1nnc2n1CCN(C(=O)CCc1ccc3c(c1)OCO3)C2 | 37.4%
65 | O=C(c1ccsc1)N1CCc2c(COCC3CC3)cncc2C1 | 39.8%
66 | NC1CCC(n2cc(C(=O)NC3COc4ccccc43)nn2)CC1 (centres undefined) | -28%
67 | O=C(Cc1ccc2c(c1)CCO2)N1CCCCC1Cn1cccn1 (centres undefined) | -35.5%
68 | O=C(CC1CCN(c2cccnn2)CC1)Nc1cccnc1 | 21.1%
69 | Cc1nc(C2CCCN2CC(=O)NCCc2ccc(Cl)cc2)no1 (centres undefined) | 44.1%

Row | SMILES | INHIBITION
70 | Cn1cc(I)c(C(=O)NCCCn2cc(Br)cn2)n1 | 26.8%
71 | CN(C(=O)C1CCC1)C1CCN(c2ccccc2Cl)C1=O (centres undefined) | 1.74%
72 | COCCN(Cc1ccccn1)C(=O)CC1OCCc2sccc21 (centres undefined) | 35%
73 | COc1c(CNC2CCOc3c(Cl)cccc32)c(C(C)C)nn1C (centres undefined) | -69%
74 | c1nc2c(c(NCCCn3cncn3)n1)CCN(CC1CCOC1)CC2 (centres undefined) | 31.6%
75 | Cc1ccc(C(=O)N2CC[C@H](Oc3cccnc3C)[C@@H](O)CC2)s1 | 44.1%
76 | O=S(=O)(c1ccccc1Cl)N1CCCC(c2ncc[nH]2)C1 (centres undefined) | 21.6%
77 | COCCN1C(=O)CCC12CCC(NCc1cccc(C)n1)CC2 (centres undefined) | 41%
78 | NC(=O)C1(Cc2ccc(-c3ccccc3)cc2)CCNC1 (centres undefined) | 52.7%
79 | Cc1ccc(N2CCCC(NCC3=Cc4ccccc4OC3)C2)nn1 (centres undefined) | -4.94%
80 | CN1C(=O)CC(c2ccccc2)C12CCN(CCO)CC2 (centres undefined) | -63.9%
81 | Cc1cccc(C2CC(=O)Nc3c2c(=O)[nH]n3C(C)C)c1 (centres undefined) | 71.3%
82 | O=C(c1cscn1)N1CC[C@H]2C[C@H](c3nnc(C4CC4)o3)O[C@@H]2C1 | 30.3%
83 | Cc1cc(N(C)Cc2ncc(-c3ccccc3C(=O)O)s2)ncn1 | 5.6045%
84 | c1ccc(OCCN2CCC(n3cncn3)CC2)cc1 | 37.4%
85 | Cc1ncc(Cl)c(C(=O)N2CCCC(n3nc(C)nc3C)C2)n1 (centres undefined) | 17.265%
86 | COc1ccc(-n2cccn2)c(CN2CCC3(CCCNC3)C2)c1 (centres undefined) | 13%
87 | COc1cc2c(nn1)CCN(Cc1noc(CC(C)C)n1)C2 | 17.4%
88 | CC1CN(C(=O)Nc2cccc(CN3CCOC3=O)c2)CCO1 (centres undefined) | -43.9%
89 | CC(=O)N1CC(c2n[nH]c3ncccc23)C1 | 27.6%
90 | CCn1cc(CN2CCCN(C(=O)CCc3cccs3)CC2)cn1 | 11.4%
91 | CCc1ccc(CNC(=O)NCc2nnc3n2CCC3)s1 | 25.1%
92 | CN(CC(=O)N(C)C1CCCCC1)C1CCc2ccccc21 (centres undefined) | 37.2%

Row | SMILES | INHIBITION
93 | O=C(NC1CCCC1)[C@H]1C[C@H]2OCC[C@H]2N(Cc2ccoc2)C1 | -1.55%
94 | COCC(=O)N1C[C@H]2CNC[C@@]2(C(=O)NCc2c(C)noc2C)C1 | -31.9%
95 | Cc1nc(C)n(C2CCCN(C(=O)c3cscn3)C2)n1 (centres undefined) | 60.2%
96 | Cc1nccn1-c1ccc(CNS(=O)(=O)N2CCC(C)CC2)cn1 | 76%
97 | COc1ccccc1-n1nc(-c2ccco2)n(CC(=O)NC(C)C)c1=O | 45.6%
98 | CCC(C(=O)N1CCN(S(=O)(=O)N2CCCC2)CC1)n1cccn1 (centres undefined) | 13%
99 | CCOc1cc(C)nc(N2CCN(C(=O)CC)CC2)n1 | 8.25%
100 | Nc1nc2c(c(N3CCCC3)n1)CCN(Cc1ccccn1)CC2 | 41.5%
101 | O=C(NC1CCN(c2nccs2)CC1)c1cccs1 | 22.2%
102 | CC(=O)Nc1ccc(-n2ccc3nc(N4CCCC4)ncc3c2=O)cc1 | 80.5%
103 | COc1c(Cl)cccc1NCc1csc(C)n1 | -1.37%
104 | Cn1cc(CN2CCn3cc(CNC(=O)C4CCC4)nc3C2)cn1 | 14.4%
105 | Cc1c[nH]nc1C1CCN(C(=O)C2CCCC2)C1 (centres undefined) | 65.7%
106 | O=C(Nc1cccnc1N1CCSCC1)c1ccc2c(c1)OCO2 | 49.5%
107 | CCCc1nnc(N2CCC(N3CCCCCC3)CC2)o1 | 23.3%
108 | O=C(CCc1nnc2ccccn2c1=O)NCc1cccnc1 | 37.3%
109 | O=C(Cc1cccs1)NCC1(O)CCSCC1 | -24.5%
110 | Cn1ccnc1CN1CCc2onc(COCC3CC3)c2C1 | 19.6%
111 | Cc1cnc(C)c(N2CCN(CCCc3ccncc3)CC2)n1 | 76%
112 | c1cncc(-c2ccc3c(c2)C2(CCNCC2)CC3)c1 | 27.5%
113 | CCCNC(=O)c1cnc(N(C)C)nc1COC | -10.3%
114 | COc1ccccc1C(=O)N1CC(=O)N(CC2CC2)CC(O)C1 (centres undefined) | 34.3%
